Experimental findings from PubChem BioAssay (EPA / NIEHS) are described below.

The assay addresses Androgen receptor (Homo sapiens) (UniProt P10275). As to the kind of experiment: ATG_AR_TRANS: Attagene TRANS-FACTORIAL HepG2 Assay for human Androgen Receptor (AR) (AID 2282973). The settings on record: HepG2 Attagene TRANS-FACTORIAL AR reporter transcription. An outline of the steps: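 Steps: transfect HepG2 with multiple GAL4-UAS reporter transcription units (TRANS format, exogenous NR-Gal4 protein); dose 24 h; isolate RNA, reverse-transcribe, PCR-amplify, FAM-label, HpaI-digest; resolve by capillary electrophoresis. Positive direction vs DMSO.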

Molecules are shown by their SMILES. Inconclusive results are not listed. Active and inactive are the calls of the source. Rule for the calls: active = hit-call score of the fitted dose curve at least 0.9, where 1 is the maximum; inconclusive = response in the unintended direction; inactive = score below 0.9.

Androgen receptor (Homo sapiens), sequence (P10275 whole entry, looked up, the tested form may be a part): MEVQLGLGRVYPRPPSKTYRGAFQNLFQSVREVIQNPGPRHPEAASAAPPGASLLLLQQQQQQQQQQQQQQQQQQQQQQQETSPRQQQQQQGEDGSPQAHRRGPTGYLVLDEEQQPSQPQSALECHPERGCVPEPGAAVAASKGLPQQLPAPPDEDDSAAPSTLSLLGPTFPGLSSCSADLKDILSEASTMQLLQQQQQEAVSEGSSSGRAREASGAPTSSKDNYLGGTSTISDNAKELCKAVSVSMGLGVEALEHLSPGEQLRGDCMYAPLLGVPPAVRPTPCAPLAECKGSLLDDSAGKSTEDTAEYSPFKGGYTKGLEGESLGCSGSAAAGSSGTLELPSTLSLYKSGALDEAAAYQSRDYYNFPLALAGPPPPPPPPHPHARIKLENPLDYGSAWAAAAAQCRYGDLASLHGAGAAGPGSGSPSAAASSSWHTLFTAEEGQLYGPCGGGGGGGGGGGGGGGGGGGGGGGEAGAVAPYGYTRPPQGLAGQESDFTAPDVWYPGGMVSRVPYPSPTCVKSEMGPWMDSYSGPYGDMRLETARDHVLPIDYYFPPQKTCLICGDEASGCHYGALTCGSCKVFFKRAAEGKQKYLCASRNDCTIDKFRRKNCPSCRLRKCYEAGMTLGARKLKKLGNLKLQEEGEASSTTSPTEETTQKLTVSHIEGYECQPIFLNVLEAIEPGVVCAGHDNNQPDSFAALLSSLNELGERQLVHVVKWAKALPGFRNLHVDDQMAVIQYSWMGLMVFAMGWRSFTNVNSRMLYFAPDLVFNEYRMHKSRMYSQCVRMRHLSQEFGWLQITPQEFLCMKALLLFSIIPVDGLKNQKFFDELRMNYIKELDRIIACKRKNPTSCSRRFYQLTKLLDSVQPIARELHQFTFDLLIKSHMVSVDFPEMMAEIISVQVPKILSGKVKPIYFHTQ

With `CCCCCCCCCCCCC[N+](C)(C)Cc1ccccc1`, the outcome was inactive.
As for `O=c1cc(-c2ccccc2)oc2ccc3ccccc3c12`, the result was inactive.
For `CC(=O)OC1CCCCC1C(C)(C)C` (stereo not given), the outcome was inactive.
Regarding `COc1cc(C(C)C)ccc1C`, the result was inactive.
To `O=[N+]([O-])c1cc(C(F)(F)F)ccc1Cl` belongs “inactive”; to `COC(=O)Cc1cccc2ccccc12`, “inactive”; to `NCCNc1cccc2ccccc12`, “inactive”.
With `CC(C)(C)c1ccc(OC2CCCCC2O)cc1` (stereo not given), the call was inactive.
For the molecule `O=S(=O)(c1ccc(OCc2ccccc2)cc1)c1ccccc1O`, the result was inactive.
For `O=C(NCc1ncc(C(F)(F)F)cc1Cl)c1c(Cl)cccc1Cl` the value was “inactive”.
To `COC(=O)c1cccc(C)c1S(=O)(=O)NC(=O)Nc1nc(OCC(F)(F)F)nc(N(C)C)n1` belongs “inactive”; to `NCC(F)(F)C(F)(F)C(F)(F)C(F)(F)C(F)(F)C(F)(F)C(F)(F)C(F)(F)F`, “inactive”; to `O=S(=O)(O)c1ccc(Nc2nc(Nc3ccc(C=Cc4ccc(Nc5nc(Nc6ccc(S(=O)(=O)O)cc6)nc(N(CCO)CCO)n5)cc4S(=O)(=O)O)c(S(=O)(=O)O)c3)nc(N(CCO)CCO)n2)cc1`, “inactive”.
To `CCCCCCCC(=O)OCC` belongs “inactive”; to `c1ccc2c(c1)CCC2`, “inactive”.
Take `CCCCCCCC(OC)OC`: the molecule was called inactive.
Regarding `CCCCCCc1ccc(N)cc1`, the molecule was classed as inactive.
For `CCCC/C=C/C=C\C=O` the value was “inactive”.
To `CCCCCCCCCCOC(=O)c1ccccc1C(=O)OCCCCCCCC` belongs “inactive”.
As for `C=C(C)C(=O)OCC(F)(F)C(F)(F)C(F)(F)C(F)F`, the result was inactive.
To `OCc1c[nH]c2ccccc12` belongs “inactive”.
For `C=CC(=O)OCCCCCCCC(C)C`, the molecule was called inactive.
For `CCCCNc1ccc(NCCCC)c2c1C(=O)c1ccccc1C2=O` the value was “inactive”; for `CC(O)COc1ccccc1` (stereo not given), “inactive”; for `CC1COCc2cc3c(cc21)C(C)(C)C(C)C3(C)C` (stereo not given), “inactive”.
With `FC(F)=C(F)C(F)(F)C(F)(F)C(F)(F)C(F)F`, the molecule was classed as inactive.
To `COc1nccnc1CC(C)C` belongs “inactive”; to `CC1=Nc2ccc3ccccc3c2C1(C)C`, “inactive”; to `[Co]`, “inactive”.
For `CCc1ccc(C)nc1` the value was “inactive”; for `Cc1ccc(O)cn1`, “inactive”; for `CCN(CCC#N)c1ccc(N=Nc2ccc([N+](=O)[O-])cc2)cc1`, “inactive”.
To `O=CC(F)(F)C(F)(F)C(F)(F)C(F)F` belongs “inactive”.
Consider `Oc1ccc(-c2ccccc2)c(Cl)c1`, for which the outcome was inactive.
Consider `O=C(O)c1cccc(Cl)n1`, for which the molecule was called inactive.
For `CC1(C)[C@H](C=C(Cl)Cl)[C@H]1C(=O)OCc1cccc(Oc2ccccc2)c1`, the call was inactive.
To `C=CC(F)(F)C(F)(F)C(F)(F)C(F)(F)F` belongs “inactive”; to `O=C(O)CCCCCCCCCC(=O)O`, “inactive”; to `CCOC(=O)CC(C)O` (stereo not given), “inactive”.
Take `Nc1cc([N+](=O)[O-])ccc1O`: the result was inactive.
To `COc1ccccc1C=O` belongs “inactive”; to `NC(C(F)(F)F)C(F)(F)F`, “inactive”.
To `CC(=O)S[C@@H]1CC2=CC(=O)CC[C@]2(C)[C@H]2CC[C@@]3(C)[C@@H](CC[C@@]34CCC(=O)O4)[C@H]12` belongs “inactive”; to `CCCCCCCCC(C)=O`, “inactive”; to `CC(=O)OCc1ccccc1`, “inactive”.
As to `Nc1c(Cl)cc(Cl)cc1[N+](=O)[O-]`, the outcome was inactive.
To `CCc1cccc(C)c1N(C(=O)CS(=O)(=O)O)C(C)COC` (stereo not given) belongs “inactive”.
`CC1CCC(CO)CC1` (stereo not given): the molecule was classed as inactive.
On to `CC=C(C)C=CC=C(C)C`, for which the call was inactive.
In the case of `c1ccc2c(c1)c1cccc3ccc4cccc2c4c31`, the result was inactive.
